Test results from PubChem BioAssay AID720597 (Broad Institute, 2013).
Entries with a potency or affinity are not part of this list. Active and inactive are the calls of the source.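 Rule for the calls: active = fitted half-maximal dose no more than twice the top valid tested dose, for compounds that lower signal; inconclusive = fit invalid, or curve flat with activity between -70 and -30; inactive = potency past limit, curve flat within ±30, or signal increasing.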

target: NAD-dependent protein deacylase sirtuin-5, mitochondrial (Homo sapiens) (UniProt Q9NXA8); experiment: SIRT5 deacylase inhibitors, dose response, biochemical, fluorescence imaging, cherry-pick, set 6 (AID 720597); details: Purified SirT5, succinyl-peptide-AMC/trypsin fluorescence; series mostly up to 15 µM;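 note: lower AMC signal can also come from blocking the trypsin step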
Sequence (Q9NXA8 whole entry, looked up): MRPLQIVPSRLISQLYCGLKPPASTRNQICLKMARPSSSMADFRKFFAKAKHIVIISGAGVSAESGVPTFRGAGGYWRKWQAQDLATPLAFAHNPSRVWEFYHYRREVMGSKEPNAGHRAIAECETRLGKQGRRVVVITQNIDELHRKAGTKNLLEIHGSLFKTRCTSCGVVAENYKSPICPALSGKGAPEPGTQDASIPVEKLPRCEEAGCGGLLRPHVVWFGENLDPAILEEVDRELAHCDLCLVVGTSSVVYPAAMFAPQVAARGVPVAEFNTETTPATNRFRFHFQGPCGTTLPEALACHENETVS

outcome, inactive:
C[C@H]1CN([C@@H](C)CO)S(=O)(=O)c2ccc(C#CC(C)(C)O)cc2O[C@H]1CN(C)Cc1ccc(-c2ccccc2)cc1
C[C@H](CO)N1C[C@H](C)[C@H](CN(C)Cc2ccc(-c3ccccc3)cc2)Oc2cc(C#CC(C)(C)O)ccc2S1(=O)=O
C[C@H]1CN([C@@H](C)CO)S(=O)(=O)c2ccc(-c3cncnc3)cc2O[C@H]1CN(C)Cc1ccccn1
O=C(Nc1cc(F)ccc1F)N1CCCCN2[C@H](CO)[C@H](c3ccc(-c4ccccc4)cc3)[C@H]2C1
CCCC#Cc1ccc2c(c1)O[C@@H](CN(C)C(=O)c1ccccc1F)[C@@H](C)CN([C@@H](C)CO)S2(=O)=O
C[C@H]1CN([C@@H](C)CO)S(=O)(=O)c2ccc(C#CC3CC3)cc2O[C@H]1CN(C)Cc1ccccc1F
O=C1CN(S(=O)(=O)c2ccccc2)C[C@@H]2[C@H](c3ccc(C#Cc4ccccc4)cc3)[C@H](CO)N12
COc1ccc(S(=O)(=O)N(C)C[C@H]2OCCCC[C@H](C)Oc3ccc(NS(=O)(=O)c4ccc(F)cc4)cc3C(=O)N([C@@H](C)CO)C[C@H]2C)cc1
CC(C)[C@@H](C)NC(=O)N(C)C[C@@H]1OCc2ccccc2-c2c(n(C)c3ccccc23)C(=O)N([C@@H](C)CO)C[C@@H]1C
CCCC(=O)Nc1ccc2c(c1)OC[C@@H](C)N(Cc1ccccc1OC)C[C@@H](C)[C@H](OC)CN(C)C2=O
C[C@H](CO)N1C[C@H](C)[C@H](CN(C)Cc2ccccc2F)Oc2cc(C#CC3CC3)ccc2S1(=O)=O
COc1ccccc1NC(=O)Nc1ccc2c(c1)C(=O)N(C)C[C@H](OC)[C@H](C)CN[C@@H](C)CO2
COCC(=O)Nc1ccc2c(c1)[C@@H]1C[C@@H](CC(=O)NCc3ccccc3OC)O[C@@H](CO)[C@@H]1O2
CCCC#Cc1ccc2c(c1)[C@@H]1[C@@H](CCN1S(=O)(=O)c1ccccc1C)[C@@H](CO)N2
C[C@@H]1CCCCO[C@@H](CN(C)C(=O)Nc2ccc(C(F)(F)F)cc2)[C@H](C)CN([C@@H](C)CO)C(=O)c2cc(NS(=O)(=O)c3ccc(Cl)cc3)ccc2O1
Cc1cccc(S(=O)(=O)N2CCCCN3[C@@H](CO)[C@H](c4ccc(-c5ccccc5)cc4)[C@@H]3C2)c1
Cc1cccc(S(=O)(=O)N2CCCCN3[C@H](CO)[C@@H](c4ccc(-c5ccccc5)cc4)[C@H]3C2)c1
C[C@H](O)C#Cc1ccc2c(c1)O[C@@H](CN(C)Cc1ccc(-c3ccccc3)cc1)[C@@H](C)CN([C@H](C)CO)S2(=O)=O
Cc1noc(C)c1NC(=O)Nc1cccc2c1O[C@H](CN(C)Cc1ccc(Oc3ccccc3)cc1)[C@@H](C)CN([C@@H](C)CO)C2=O
COc1ccc(S(=O)(=O)Nc2ccc3c(c2)C(=O)N([C@@H](C)CO)C[C@@H](C)[C@@H](CN(C)S(=O)(=O)c2ccccc2)OCCCC[C@@H](C)O3)cc1
Cc1ccc(S(=O)(=O)N(C)C[C@@H]2OCCCC[C@H](C)Oc3ccc(NS(=O)(=O)c4ccc(Cl)cc4)cc3C(=O)N([C@@H](C)CO)C[C@@H]2C)cc1
C[C@@H]1CCCCO[C@@H](CN(C)C(=O)C2CCCCC2)[C@H](C)CN([C@@H](C)CO)C(=O)c2cc(NC(=O)Nc3ccc(F)cc3)ccc2O1
C[C@@H]1CCCCO[C@@H](CN(C)C(=O)Nc2ccc(C(F)(F)F)cc2)[C@@H](C)CN([C@H](C)CO)C(=O)c2cc(NS(=O)(=O)c3ccc(Cl)cc3)ccc2O1
COc1ccccc1NC(=O)N[C@H]1CC[C@@H](CCNS(=O)(=O)c2ccc(F)cc2)O[C@@H]1CO
C[C@H](CO)N1C[C@H](C)[C@@H](CN(C)C(=O)Cc2ccccc2)OCc2ccccc2-c2c(n(C)c3ccccc23)C1=O
C[C@H]1CN([C@@H](C)CO)C(=O)Cc2cc(NS(=O)(=O)c3ccccc3)ccc2O[C@H]1CN(C)Cc1ccc(C(=O)Nc2ccccc2N)cc1
C[C@@H]1CN([C@@H](C)CO)C(=O)c2cc(NC(=O)Cc3ccccc3)ccc2O[C@H]1CN(C)Cc1ccc(Oc2ccccc2)cc1
COc1ccccc1C#Cc1ccc([C@H]2[C@@H](CO)N3CCCCN(C(=O)C4CCCC4)C[C@@H]23)cc1
CS(=O)(=O)N(CC(=O)NC1CCCC1)c1cccc(F)c1
CNC[C@H]1Oc2ccc(NC(=O)Nc3ccc(F)cc3)cc2CC(=O)N([C@H](C)CO)C[C@H]1C
C[C@@H]1CN([C@@H](C)CO)C(=O)Cc2cc(NS(=O)(=O)c3ccc(F)cc3)ccc2O[C@@H]1CN(C)Cc1ccc(C(F)(F)F)cc1
Cc1cccc(S(=O)(=O)N(C)C[C@@H]2OCc3ccccc3-c3c(n(C)c4ccccc34)C(=O)N([C@H](C)CO)C[C@@H]2C)c1
C[C@@H]1CN([C@@H](C)CO)C(=O)c2cc(NC(=O)CCN3CCOCC3)ccc2O[C@H]1CN(C)Cc1ccc(C(F)(F)F)cc1
C[C@H]1CN([C@@H](C)CO)C(=O)c2cc(NC(=O)Nc3ccc(C(F)(F)F)cc3)ccc2O[C@H]1CN(C)S(=O)(=O)c1ccc(Cl)cc1
COc1ccc(S(=O)(=O)Nc2ccc3c(c2)C(=O)N([C@@H](C)CO)C[C@H](C)[C@H](CN(C)Cc2ccc(C(F)(F)F)cc2)OCCCC[C@@H](C)O3)cc1
C[C@@H]1CN([C@H](C)CO)C(=O)c2cc(NS(=O)(=O)c3ccc(F)cc3)ccc2O[C@@H](C)CCCCO[C@@H]1CN(C)CC1CCCCC1
C[C@H](CO)N1C[C@H](C)[C@@H](CN(C)Cc2ccc(Cl)c(Cl)c2)Oc2ccc(NS(=O)(=O)c3ccc(Cl)cc3)cc2CC1=O
C[C@@H]1CCCCO[C@@H](CN(C)Cc2ccc(C(F)(F)F)cc2)[C@H](C)CN([C@@H](C)CO)C(=O)c2cc(NS(=O)(=O)c3cccs3)ccc2O1
CO[C@H]1CN(C)C(=O)c2cc(NC(=O)CC(F)(F)F)ccc2OC[C@@H](C)N(C(=O)C2CCCCC2)C[C@@H]1C
